Rv3671c protease = Rv3671c serine protease inhibitors, primary screen, biochemical, fluorescence polarization, M. tuberculosis H37Rv; inhibition, % at 5.96 µM; AID 2606, 2010; P9WHR9; 320,000 compounds, 0.048% hits; in the data active = inhibition above about 38%;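 also: extracellular domain of Rv3671c used as enzyme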
Mtb betalactam = beta-lactam sensitization of Mtb H37Rv, H37Rv; M. tuberculosis H37Rv growth with meropenem, percent inhibition; inhibition, % at 25 µM; 330,000 compounds, 0.27% hits; AID 434955, 2010; call rule not given here;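 also: growth measured after seven days incubation then overnight dye step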
FBA Mtb inh = Mtb FBA enzyme inhibitors, primary screen, biochemical, fluorescence, strain H37Rv; 360,000 compounds, 2.3% hits; Fructose-bisphosphate aldolase (Mycobacterium tuberculosis (strain ATCC 25618 / H37Rv)), …; AID 588726, 2011; inhibition, % at 1 µM; purified M. tuberculosis FBA, fluorescence read-out
GDH-TPI counter-1 = GDH-TPI coupling enzyme inhibitors, primary screen, artefact control for M. tuberculosis FBA inhibitor project, biochemical, absorbance, full deck; GDH-TPI coupled enzyme counterscreen, NADH absorbance; inhibition, % at 4.8 µM; 360,000 compounds, 1.2% hits; in the data active = inhibition above about 30%
RecA splice inh = Mtb RecA intein splicing inhibitors, primary screen, biochemical, fluorescence, HTS; inhibition, % (no concentration beside the values); 290,000 compounds, 0.75% hits; Protein RecA (Mycobacterium tuberculosis (strain ATCC 25618 / H37Rv)), P9WHJ3; cell-free RecA intein splicing; in the data active = inhibition above about 30%; inconclusive = no clear call, values can overlap the other calls
Target sequence (P9WHJ3 whole entry, looked up, canonical isoform): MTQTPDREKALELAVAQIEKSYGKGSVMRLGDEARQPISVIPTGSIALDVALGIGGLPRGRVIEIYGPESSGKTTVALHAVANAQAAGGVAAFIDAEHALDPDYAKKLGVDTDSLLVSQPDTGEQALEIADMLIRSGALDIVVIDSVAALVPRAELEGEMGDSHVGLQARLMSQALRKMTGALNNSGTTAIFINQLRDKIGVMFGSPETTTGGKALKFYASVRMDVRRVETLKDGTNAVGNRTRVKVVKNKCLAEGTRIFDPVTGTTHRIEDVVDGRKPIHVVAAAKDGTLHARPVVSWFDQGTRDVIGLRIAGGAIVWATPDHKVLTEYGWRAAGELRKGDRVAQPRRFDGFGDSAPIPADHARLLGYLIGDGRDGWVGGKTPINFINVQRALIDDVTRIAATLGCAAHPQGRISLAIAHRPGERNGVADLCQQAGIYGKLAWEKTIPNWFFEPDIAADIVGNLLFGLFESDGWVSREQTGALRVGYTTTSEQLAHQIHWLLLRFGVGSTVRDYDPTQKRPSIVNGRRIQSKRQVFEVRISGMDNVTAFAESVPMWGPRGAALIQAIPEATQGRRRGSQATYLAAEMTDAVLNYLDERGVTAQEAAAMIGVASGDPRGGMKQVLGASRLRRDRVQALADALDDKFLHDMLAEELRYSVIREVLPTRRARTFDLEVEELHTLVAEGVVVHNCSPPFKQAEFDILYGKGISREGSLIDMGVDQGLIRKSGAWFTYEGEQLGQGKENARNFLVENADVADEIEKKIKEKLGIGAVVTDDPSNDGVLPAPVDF
UGM FP inh = M. tuberculosis UGM enzyme inhibitors, primary screen, biochemical, fluorescence polarization, single point; inhibition, % at 10 µM; 320,000 compounds, 0.06% hits; UDP-galactopyranose mutase (Mycobacterium tuberculosis (strain ATCC 25618 / H37Rv)), …; purified UGM, fluorescence polarization probe displacement; in the data active = inhibition above about 10%, passing the limit was not always enough; inconclusive = no clear call, values can overlap the other calls
Mtb FBA confirm = M. tuberculosis aldolase blockers, biochemical, fluorescence, strain H37Rv, confirmation; AID 651616, 2012; inhibition, % at 1 µM; purified M. tuberculosis FBA, fluorescence read-out; 5,600 compounds, 78% hits; shares compounds with FBA Mtb inh
GDH-TPI counter-2 = GDH-TPI coupling enzyme inhibitors, artefact control for M. tuberculosis FBA inhibitor project, biochemical, fluorescence, high throughput; shares compounds with FBA Mtb inh; GDH-TPI coupled enzyme counterscreen; inhibition, % at 1 µM; 5,600 compounds, 81% hits; AID 652141, 2013; in the data active = inhibition above about 10%
Each line names hits and unclear results; the compound was inactive in the other large screens (follow-up assays come after a bar, where shown). In the library only some 4% were active in any assay of this set; here they are far more common. Rule as the data show it, unless noted: active = inhibition above about 27%; inactive = the rest.

O=S(=O)(Cc1ccccc1)Nc1ccc(Br)cn1	none
CCN(Cc1nc2cc(Cl)ccc2c(=O)[nH]1)C(=O)c1cccc(OCc2c(C)noc2C)c1	none (no result: RecA splice inh)
CCCCc1cc(=O)oc2cc(C)cc(OC(C)C(=O)NCc3cccnc3)c12 (centres undefined)	FBA Mtb inh 55.8 | Mtb FBA confirm 55.3 | GDH-TPI counter-2 43.2
CCOC(=O)Cn1c(-c2ccccn2)nc2ccccc21	FBA Mtb inh 35.1 | Mtb FBA confirm 91.1 | GDH-TPI counter-2 78.8
CCC(Oc1ccccc1)C(=O)Nc1ccc(-c2nnc(-c3ccco3)o2)cc1 (centres undefined)	FBA Mtb inh 42.8 (no result: RecA splice inh) | Mtb FBA confirm inactive | GDH-TPI counter-2 inactive
Cc1ccc2nc(-c3ccc(C#N)cc3)c(Cc3ccccn3)n2c1	FBA Mtb inh 61 (no result: Rv3671c protease, Mtb betalactam, GDH-TPI counter-1, RecA splice inh, UGM FP inh) | Mtb FBA confirm 146 | GDH-TPI counter-2 94
Cc1cccc(CN(C)C[C@H]2OCc3cnnn3CCCC(=O)N([C@H](C)CO)C[C@@H]2C)c1	none (no result: Rv3671c protease, Mtb betalactam, RecA splice inh, UGM FP inh)
Cc1oc2cc(O)ccc2c(=O)c1Oc1ccc2ccccc2c1	FBA Mtb inh 111 | Mtb FBA confirm 53 | GDH-TPI counter-2 38
COc1ccc(-c2cc(=O)c3cc(OC)c(OC)cc3[nH]2)cc1	FBA Mtb inh 57.5 | Mtb FBA confirm 65.6 | GDH-TPI counter-2 59.2
COc1ccc(-c2c(C)c3cc(O)ccc3oc2=O)cc1OC	none
Cc1c(C(=O)O)oc2c3c(ccc12)OCCO3	FBA Mtb inh 60 | Mtb FBA confirm 99 | GDH-TPI counter-2 87
CCc1ccc(CN(C)C(=O)c2cc(COc3cncc(Cl)c3)on2)cc1	none (no result: Rv3671c protease, Mtb betalactam, RecA splice inh, UGM FP inh)
Cc1cc(C)nc(SCc2nc3nc(C)cc(C)n3c2Br)n1	FBA Mtb inh 29.5 | Mtb FBA confirm 35.5 | GDH-TPI counter-2 21.8
COc1ccc2oc(=O)c(C(=O)NCc3ccc(F)cc3)cc2c1	FBA Mtb inh 54.0 | Mtb FBA confirm 89.6 | GDH-TPI counter-2 70.0
Cc1ccc(C)c(N(C)C(=O)c2cc3c(=O)[nH]c4ccc(C)cc4c3s2)c1	none
COc1cc(C(=O)Nc2nnc(C3=COCCO3)o2)cc(OC)c1OC	none
CCOc1ccccc1N1CC(C(=O)Nc2cc(S(=O)(=O)N3CCOCC3)ccc2OC(C)C)CC1=O (centres undefined)	none (no result: Rv3671c protease, Mtb betalactam, RecA splice inh, UGM FP inh)
COc1ccc2nc3oc(C(=O)N4CCC(C(N)=O)CC4)cc3cc2c1	FBA Mtb inh 98 | Mtb FBA confirm active | GDH-TPI counter-2 154
CC(C)Cn1c(N)c(C(=O)NCC2CCCO2)c2nc3ccccc3nc21 (centres undefined)	FBA Mtb inh 85.3 | Mtb FBA confirm 60.5 | GDH-TPI counter-2 35.3
CC(C)(CC(=O)O)CC(=O)Nc1ccc(Oc2ccc(C(C)(C)C)cc2)nc1	none
COc1cc(C(=O)OCC(=O)Nc2ccccc2C(=O)NC2CC2)c([N+](=O)[O-])cc1OC	none (no result: RecA splice inh)
O=c1[nH]c2cc3c(cc2cc1CN(Cc1nnnn1CC1CCCO1)C1CCCCC1)OCO3 (centres undefined)	FBA Mtb inh 57 | Mtb FBA confirm active | GDH-TPI counter-2 active
O=S(=O)(c1cccs1)N1CN(Cc2ccccc2)c2nc3ccccc3nc21	FBA Mtb inh 32.4, GDH-TPI counter-1 35.6 | Mtb FBA confirm 39.8 | GDH-TPI counter-2 27.1
O=C(C1COc2ccccc2O1)N1CCN(Cc2ccccc2)CC1 (centres undefined)	none
N#Cc1nc(-c2ccccc2)oc1N1CCN(C(=O)c2ccco2)CC1	FBA Mtb inh 68 | Mtb FBA confirm 41 | GDH-TPI counter-2 32
Cc1ccc(S(=O)(=O)c2c(C)nn(-c3ccccc3)c2OC(=O)c2ccco2)cc1	none
